Laboratory results as given in article PMC4336329 (PLoS ONE, 2015).
Screen size: about 310,000 compounds; about 14,000 (4.5%) showed an effect of 50% or more. The effect is printed as a negative number. This is one part of a sample in which strong results are shown more often than they occur.

Each compound was assayed against human ether-à-go-go-related gene (hERG) potassium channel (human, UniProt Q12809) (assay: primary screen, population patch clamp on CHO cells stably expressing hERG; higher = less effect of the substance).
human ether-à-go-go-related gene (hERG) potassium channel, sequence (Q12809 whole entry, looked up): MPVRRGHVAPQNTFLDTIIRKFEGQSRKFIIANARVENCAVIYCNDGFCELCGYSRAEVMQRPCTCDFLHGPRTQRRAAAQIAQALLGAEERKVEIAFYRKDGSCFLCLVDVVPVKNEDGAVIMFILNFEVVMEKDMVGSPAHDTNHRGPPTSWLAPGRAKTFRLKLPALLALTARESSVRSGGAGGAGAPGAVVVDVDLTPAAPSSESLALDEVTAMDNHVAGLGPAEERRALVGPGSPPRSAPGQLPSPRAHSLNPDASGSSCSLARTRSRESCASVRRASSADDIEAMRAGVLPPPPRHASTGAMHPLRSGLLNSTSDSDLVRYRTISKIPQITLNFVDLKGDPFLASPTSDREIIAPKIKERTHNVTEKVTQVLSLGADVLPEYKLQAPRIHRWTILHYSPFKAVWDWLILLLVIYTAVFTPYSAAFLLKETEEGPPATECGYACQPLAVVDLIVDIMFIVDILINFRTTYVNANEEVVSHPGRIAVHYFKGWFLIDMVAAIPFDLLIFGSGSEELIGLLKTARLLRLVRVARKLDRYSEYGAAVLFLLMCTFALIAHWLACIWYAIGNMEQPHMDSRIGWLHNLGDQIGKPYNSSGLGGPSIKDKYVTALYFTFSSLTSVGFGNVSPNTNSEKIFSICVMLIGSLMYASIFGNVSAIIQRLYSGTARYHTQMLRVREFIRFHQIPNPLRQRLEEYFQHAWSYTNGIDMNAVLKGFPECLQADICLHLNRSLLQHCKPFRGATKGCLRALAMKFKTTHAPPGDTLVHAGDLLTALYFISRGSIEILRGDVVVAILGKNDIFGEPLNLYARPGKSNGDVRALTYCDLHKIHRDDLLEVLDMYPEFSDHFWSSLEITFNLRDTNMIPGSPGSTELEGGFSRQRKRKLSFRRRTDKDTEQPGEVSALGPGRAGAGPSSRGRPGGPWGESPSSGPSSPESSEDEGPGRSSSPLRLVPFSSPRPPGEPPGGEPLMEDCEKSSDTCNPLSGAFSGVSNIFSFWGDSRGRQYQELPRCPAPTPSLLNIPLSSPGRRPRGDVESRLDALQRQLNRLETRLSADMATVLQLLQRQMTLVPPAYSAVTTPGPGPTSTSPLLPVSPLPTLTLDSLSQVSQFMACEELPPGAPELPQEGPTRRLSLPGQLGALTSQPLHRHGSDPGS
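Also: peak tail current of the secondary pulse compared with the same well before compound.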

How did the “hERG current change (%, negative = inhibition) at 10uM” value turn out when `O=C(NC1CCCN(c2ccc(C(F)(F)F)cn2)C1)c1ccnc(Cl)c1` (centres unmarked) was run?
The value was -55.5%.

How did the “hERG current change (%, negative = inhibition) at 10uM” value turn out when `CC(=O)c1ccc(Nc2cc(C)nc3c(C)cc(C)cc23)cc1` was run?
The value was -45.7%.

With `Cc1cc(C)c2cccc(N)c2n1` as the compound, how does the “hERG current change (%, negative = inhibition) at 10uM” value read?
Its value is 20.7%.

For `NNC(=O)c1ccc(Cn2cc(Br)cn2)cc1`, which “hERG current change (%, negative = inhibition) at 10uM” value is on record?
Its value is -2.07%.

How did the “hERG current change (%, negative = inhibition) at 10uM” value turn out when `CC(=O)Nc1nc(SCc2ccc(Cl)cc2Cl)n[nH]1` was run?
The value was 16.4%.

`COc1cc2c(cc1OC)C(C(=O)N1CCOCC1)C(c1cccs1)N(C)C2=O` (centres unmarked) was tested. Which “hERG current change (%, negative = inhibition) at 10uM” value did it give?
Its value is 4.09%.

Which “hERG current change (%, negative = inhibition) at 10uM” value does the source give for `Cc1ccc(Cl)c(OCCN2CCc3ccccc3C2)c1.Cl` here?
The value was -9.17%.

For `COc1ccccc1NC(=O)C(C)NS(=O)(=O)c1ccc(Cl)cc1` (centres unmarked), which “hERG current change (%, negative = inhibition) at 10uM” value is on record?
Its value is -0.716%.

For `FC(F)(F)Oc1ccc(NC(=S)NCc2ccccc2)cc1`, which “hERG current change (%, negative = inhibition) at 10uM” value is on record?
The value was 4.62%.

Which “hERG current change (%, negative = inhibition) at 10uM” value does the source give for `O=C(NCCCN1CCOCC1)c1onc(CSc2ccccc2)c1C(=O)NCCCN1CCOCC1` here?
The value was 4.97%.

With `CCOCCn1c(C(C)O)nc2ccccc21` (centres unmarked) as the compound, how does the “hERG current change (%, negative = inhibition) at 10uM” value read?
The value was 11.7%.

For `Cc1nn(Cc2ccccc2)c(C)c1C(=O)N1CCN(S(=O)(=O)/C=C/c2ccccc2)CC1`, which “hERG current change (%, negative = inhibition) at 10uM” value is on record?
Its value is -24.8%.

Which “hERG current change (%, negative = inhibition) at 10uM” value does the source give for `COc1ccc(C(=O)NCCN2C(=O)S/C(=C\c3cccnc3)C2=O)c(OC)c1OC` here?
Its value is -9.86%.

With `CCOc1cc(S(=O)(=O)Nc2ccc(Cl)cn2)ccc1Cl` as the compound, how does the “hERG current change (%, negative = inhibition) at 10uM” value read?
The value was 5.67%.

How did the “hERG current change (%, negative = inhibition) at 10uM” value turn out when `O=C(c1ccco1)N1CCN(C(=O)c2cc(-c3ccccn3)nc3ccccc23)CC1` was run?
Its value is -34.8%.

For `COCC(C)NCc1cccc2ccccc12.O=C(O)C(=O)O` (centres unmarked), which “hERG current change (%, negative = inhibition) at 10uM” value is on record?
Its value is -0.173%.

How did the “hERG current change (%, negative = inhibition) at 10uM” value turn out when `Oc1ccc[nH+]c1SCc1ccccc1.[Br-]` was run?
The value was 12.7%.

`O=C(Cn1nc(-c2ccccc2)nc1-c1ccccc1)OC1CCCCC1` was tested. Which “hERG current change (%, negative = inhibition) at 10uM” value did it give?
Its value is 7.88%.

With `O=C(NCc1ccc2c(c1)OCO2)C1(S(=O)(=O)c2ccccc2)CC1` as the compound, how does the “hERG current change (%, negative = inhibition) at 10uM” value read?
The value was 13.4%.

`CCOc1ccc(C(c2nnnn2Cc2ccccc2)N2CCN(C(=O)c3ccco3)CC2)cc1.Cl` (centres unmarked) was tested. Which “hERG current change (%, negative = inhibition) at 10uM” value did it give?
Its value is -57%.

Which “hERG current change (%, negative = inhibition) at 10uM” value does the source give for `CCC1CCCCN1CCCNC(=O)C1CCN(Cc2nc(-c3ccc(Cl)cc3)oc2C)CC1` (centres unmarked) here?
Its value is -42.2%.

Which “hERG current change (%, negative = inhibition) at 10uM” value does the source give for `Cc1ccc(C(=O)N/C(=C\c2ccc(-c3cccc([N+](=O)[O-])c3)o2)C(=O)NC(C)(C)C)cc1` here?
Its value is 1.94%.

For `C=CCSc1ncnc2sc(C)c(C)c12`, which “hERG current change (%, negative = inhibition) at 10uM” value is on record?
The value was 9.87%.

Which “hERG current change (%, negative = inhibition) at 10uM” value does the source give for `O=C(NCC(=O)N1CCCCCC1)c1ccc(Br)cc1` here?
The value was -7.84%.

Which “hERG current change (%, negative = inhibition) at 10uM” value does the source give for `O=C(OCc1c(F)cccc1Cl)c1cnc2ccccc2n1` here?
Its value is 17.6%.

With `COc1ccc(OCC(=O)N2CCC3(CC2)CC(=O)c2ccccc2O3)cc1` as the compound, how does the “hERG current change (%, negative = inhibition) at 10uM” value read?
The value was -88.9%.

For `Cc1cc(C)cc(-n2cnc3cc(C(=O)O)ccc32)c1`, which “hERG current change (%, negative = inhibition) at 10uM” value is on record?
Its value is 2.82%.

How did the “hERG current change (%, negative = inhibition) at 10uM” value turn out when `CCOc1ccc(OCC)c(NC(=O)C2CCN(S(=O)(=O)c3c(C)[nH]c(=O)[nH]c3=O)CC2)c1` was run?
The value was 7.51%.

How did the “hERG current change (%, negative = inhibition) at 10uM” value turn out when `CC(NC(=O)c1ccccc1Cl)c1ccc(-n2ccnc2)cc1` (centres unmarked) was run?
Its value is -34.2%.

How did the “hERG current change (%, negative = inhibition) at 10uM” value turn out when `O=C(Nc1ccc(C(=O)O)cc1)/C(=C\c1ccccc1)NC(=O)c1ccc(Br)cc1` was run?
The value was 7.33%.

With `O=C(Cn1nnc(-c2ccc(CN3CCOCC3)cc2)n1)NC1CCCCC1` as the compound, how does the “hERG current change (%, negative = inhibition) at 10uM” value read?
Its value is -12.4%.

For `NC(=O)C1CCN(c2ccc(C(F)(F)F)cc2[N+](=O)[O-])CC1`, which “hERG current change (%, negative = inhibition) at 10uM” value is on record?
Its value is -20.1%.

For `O=[N+]([O-])c1ccc(CN2CCOCCOCCOCC2)cc1`, which “hERG current change (%, negative = inhibition) at 10uM” value is on record?
Its value is -59.1%.

With `O=C(C1CC(=O)N(c2ccccc2)C1)N1CCN(c2ccccc2F)CC1` (centres unmarked) as the compound, how does the “hERG current change (%, negative = inhibition) at 10uM” value read?
The value was -13.4%.

For `O=C(NCCCN1CCOCC1)c1ccc(-c2ccc(Cl)cc2)o1`, which “hERG current change (%, negative = inhibition) at 10uM” value is on record?
The value was -55.1%.

With `CC12CCC(C(N)=O)(c3nc4ccccc4nc31)C2(C)C` (centres unmarked) as the compound, how does the “hERG current change (%, negative = inhibition) at 10uM” value read?
Its value is -4.08%.

For `CCOc1ccc(OCCCC(=O)NCCc2ccc(OC)cc2)cc1`, which “hERG current change (%, negative = inhibition) at 10uM” value is on record?
The value was 25.8%.

`CC(C)N1CCN(Cc2cccc([N+](=O)[O-])c2)CC1` was tested. Which “hERG current change (%, negative = inhibition) at 10uM” value did it give?
Its value is -2.13%.

With `Cl.O=C(c1ccc(F)cc1)C(CCCCCC(CN1CCOCC1)C(=O)c1ccc(F)cc1)CN1CCOCC1` (centres unmarked) as the compound, how does the “hERG current change (%, negative = inhibition) at 10uM” value read?
Its value is -86.8%.

How did the “hERG current change (%, negative = inhibition) at 10uM” value turn out when `Cc1ccc(S(=O)(=O)N2CCCCC2)cc1C(=O)N1CCN(CCO)CC1` was run?
The value was 3.41%.

`COC(=O)Cc1ccc(NC(=S)N2CCCC(C)C2)cc1` (centres unmarked) was tested. Which “hERG current change (%, negative = inhibition) at 10uM” value did it give?
The value was 12.7%.

How did the “hERG current change (%, negative = inhibition) at 10uM” value turn out when `CCC(=O)N1N=C(c2ccc(NS(C)(=O)=O)cc2)CC1c1ccc(N(C)C)cc1` (centres unmarked) was run?
The value was -66.2%.

`O=C(CCl)Oc1ccc2occ(C(=O)c3cccs3)c2c1` was tested. Which “hERG current change (%, negative = inhibition) at 10uM” value did it give?
Its value is 0.872%.

`Cc1cccc(NC(=O)c2cc(S(=O)(=O)NCc3ccco3)ccc2F)c1C` was tested. Which “hERG current change (%, negative = inhibition) at 10uM” value did it give?
The value was 4.11%.
